Laboratory results published in PubChem BioAssay AID2283260 (EPA ToxCast).
Inconclusive results are not listed. The source made the active and inactive calls. How the source made its calls: active means hit-call score of the fitted dose curve at least 0.9, where 1 is the maximum; inconclusive means response in the unintended direction; inactive means score below 0.9.

biological target: human Complement Component 5, Anaphylatoxin Receptor (C5a), C5AR1 (gene 728) (UniProt P21730); assay: NVS_GPCR_hC5a: NovaScreen (NVS) G Protein-Coupled Receptor Assay for human Complement Component 5, Anaphylatoxin Receptor (C5a)
Description: NVS_GPCR_hC5a is a biochemical, single-readout assay that uses extracted gene-proteins from U937 in a cell-free assay. Measurements were taken 2 hours after chemical dosing in a 96-well plate.NVS_GPCR_hC5a is one of one assay component(s) measured or calculated from the NVS_GPCR_hC5a assay. It is designed to make measurements of radioligand binding, a form of binding reporter, as detected with scintillation counting signals by Filter-based radiodetection technology.Data from the assay component NVS_GPCR_hC5a was analyzed into 1 assay endpoint. This assay endpoint, NVS_GPCR_hC5a, was analyzed in the positive analysis fitting direction relative to DMSO as the negative control and baseline of activity. Using a type of binding reporter, loss-of-signal activity can be used to understand changes in the binding as they relate to the gene C5AR1. Furthermore, this assay endpoint can be referred to as a primary readout, because the performed assay has only produced 1 assay endpoint. To generalize the intended target to other relatable targets, this assay endpoint is annotated to the gpcr intended target family, where the subfamily is rhodopsin-like receptor.
Binding assays used specific radioligands (tritiated, iodinated) with non-radioactive competitive displacement ligands in agonist or antagonist protocols (as indicated) and various reference compounds and inhibitors to titrate specific binding to receptors and transporters. Most enzyme assays (CYPs, kinases, phosphatases, proteases, HDACs) used recombinant protein and specific substrates (fluorescence mostly, some colorimetric and radioactive) and inhibitors, followed by a biochemical separation of substrate and product. All assays for the biochemical HTS were initially run in duplicate at a single concentration (10 uM for CYP450 assays and 25 uM for all others). Assay-chemical combinations meeting a pre-defined threshold (e.g., 30% inhibition and other criteria defined below) were then run in singleton concentration-response format with maximum concentration of 20 uM for CYPs and 50 uM for all others. Each assay was run with positive and negative controls, and concurrent controls on every plate. The follow-up (secondary) screen tested active chemical-pairs in concentration series, as well as a few additional assays not tested in the primary screen, some selected negative inactives, and several cases re-run in the concentration series for confirmatory purposes.

human Complement Component 5, Anaphylatoxin Receptor (C5a), C5AR1 (gene 728), sequence (P21730 whole entry, looked up): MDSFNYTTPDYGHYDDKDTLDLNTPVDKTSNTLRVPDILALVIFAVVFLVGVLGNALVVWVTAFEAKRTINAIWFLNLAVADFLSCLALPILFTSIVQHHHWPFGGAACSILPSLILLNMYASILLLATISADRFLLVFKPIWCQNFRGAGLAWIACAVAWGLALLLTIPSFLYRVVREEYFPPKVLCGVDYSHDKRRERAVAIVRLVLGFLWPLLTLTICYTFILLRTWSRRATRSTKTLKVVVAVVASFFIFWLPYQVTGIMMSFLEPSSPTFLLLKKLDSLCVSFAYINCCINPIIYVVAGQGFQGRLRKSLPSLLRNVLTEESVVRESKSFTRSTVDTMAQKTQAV

Row | Compound | outcome | AC50
1 | COc1ccc(C(c2ccc(OC)cc2)C(Cl)(Cl)Cl)cc1 | inactive | –
2 | CCOC(=O)NCCOc1ccc(Oc2ccccc2)cc1 | inactive | –
3 | CCC[CH2][Sn]([Cl])([CH2]CCC)[CH2]CCC | inactive | –
4 | CCCCCCCCCC[N+](C)(C)CCCCCCCCCC | – | 42.3 µM (active)
5 | CC1(C)C(C=C(Cl)Cl)C1C(=O)OC(C#N)c1cccc(Oc2ccccc2)c1 (centres undefined) | inactive | –
6 | COC(=O)c1c(C(F)F)nc(C(F)(F)F)c(C2=NCCS2)c1CC(C)C | inactive | –
7 | CCC(C)(C)C(=O)OC1=C(c2ccc(Cl)cc2Cl)C(=O)OC12CCCCC2 | inactive | –
8 | [Cl-].[Cl-].[Hg+2] | – | 25 µM (active)
9 | CCCCCCCCCC | inactive | –
10 | Oc1ccc(C(c2ccc(O)cc2)C(Cl)(Cl)Cl)cc1 | inactive | –
11 | C=CCc1cc(S(=O)(=O)c2ccc(O)c(CC=C)c2)ccc1O | inactive | –
12 | C#CCOS(=O)OC1CCCCC1Oc1ccc(C(C)(C)C)cc1 (centres undefined) | inactive | –
13 | COc1cc(OC)nc(NC(=O)NS(=O)(=O)c2ncccc2OCC(F)(F)F)n1 | inactive | –
14 | CCOC(=O)O[C@H](C)OC(=O)c1ccc2c(c1)cc(C(=O)NC1CCN(C(C)C)CC1)n2Cc1cc(-c2ccc(Cl)s2)on1 | – | 39.6 µM (active)
